Common to all, as to assay: MAPPIT interaction score (arbitrary units); higher = stronger binary interaction signal, active = hit call of the paper
One assay deals with CG4789. To be noted: MAPPIT configuration: N-N; pair source set: Lit-BS-16.
The target in a further assay is PVRAP. The following applies: MAPPIT configuration: N-N; pair source set: Lit-BS-16.
Another assay has as its target CG4707. The following applies: MAPPIT configuration: N-N; pair source set: Curagen_high_conf.
The target of another assay is CG4860. The following applies: MAPPIT configuration: N-N; pair source set: Curagen_high_conf.
A further assay deals with CG4853. The following applies: MAPPIT configuration: N-N; pair source set: Curagen_low_conf.
The next assay concerns the target CG46280. The following applies: MAPPIT configuration: N-C; pair source set: screen_4.
The target in the next assay is CG4884. To be noted: MAPPIT configuration: N-N; pair source set: Finley_Y2H.
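Also: HEK293T cells with Epo stimulation, STAT-responsive firefly luciferase reporter, fold induction versus unstimulated cells divided by the larger fold induction of two negative controls lacking either bait or prey.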

B1: Jupiter (protein)
chain: MAAYAAFKHVELYNVGKAKKRVLRPPGGGSSDIFGSEMPQTPRNVKNRMASNIFAAEKDNGVKNNVRQGAHRFYFIGDAPRRGQKTVDSHSRLFGEPTRPITPGKNHMKSSIPFGQNTEAVAAQKLLTTNGHYNGKSGSVSSASSSVSSSTENLKMNSGSRSEGNPVTGEGYKVVANEYSQRQESSNGGTPVINKNRIPPGGYSSGLW
On to B1, for which the MAPPIT interaction score was 0.553 (inactive) in the assay with CG4789 and -1.6 (inactive) with PVRAP.

B2: Prosalpha7 (protein)
chain: MSTIGTGYDLSASQFSPDGRVFQIDYASKAVEKSGTVIGIRGKDAVVLAVEKIITSKLYEPDAGGRIFTIEKNIGMAVAGLVADGNFVADIARQEAANYRQQFEQAIPLKHLCHRVAGYVHAYTLYSAVRPFGLSIILASWDEVEGPQLYKIEPSGSSFGYFACASGKAKQLAKTEMEKLKMDMRTDELVESAGEIIYKVHDELKDKDFRFEMGLVGRVTGGLHLINPSELTEKARKAGDAANKDEDSDNETH
On to B2, for which, in the assay with CG4707, the MAPPIT interaction score is -0.137 (inactive).

B3: Ndg (protein)
chain: MPTFGSKLLACLLLSSVILVSGQFEHYLDSLRASELYEFEDGSLGSIHLLPKGDSETIVLQLEQPIHFYGEQYEQLYINTNGILTFNSEFPEYLNQPFPLEYASIAAFYSNVDTSFSDEGTSISLFESKEQSILDRASSLVRYAFSSQSEFEARQVIVATWRNVGYFDSKTDRLNTFQVALIANEQSTFVQFIYPDGGLNWLQGETAGLGLPDIRAQAGFVAEDGRFYTLNGSGSENARFLSESTNLGVPGVWLFEVAPIENEQNVRSPDNAESLTESPALALSCQAHAHQCHEKAECHDKAEGYCCVCGSGFYGNGKSCLANDQPIRVTGTLTGELNKQPVSEEAKLQSYVVTSEGRTYTTINPLTPELGAQLRLVLPLLTTVPWLFAKSVGGVANGYQLTGGVYTHVSRLQFDSGENLHVNQTFEGLNYWDQLSVKIEIYGEVPAVAADAVLILPDYVEEYTFERPGELKSVQVLNINITEEQRVLGLQVEQRILYRSCLRDDEADPSATKVLQKISKVALDYVERDQALRIGAMSKVGVTPESNACNDGTADCVENSVCVPYEDTYRCDCYHGFAAQLDERGVEVCLDIDECATGSHVCDENAVCDNTEGGFNCYCTEGFEGNGYRCLSNSTADNIEYPPAVEGQAEPTSEPSPNPSPYPDQGQDQEREREDDQYPQPNPYPYPEEQIPQHPDECYRCSKDADCYQGRCTCHEGFDGDGYTCTNICGHGEVWENGRCEPLLLERHDVDPLCDALGECRCPYGYELSEDSQRCTYVQEFDGERNADLIPCDVDENCHINATCNWYGQELRHICTCQPGFRGDGYNCDPISDDSCAIRPDICDVHADCVYEEHLGKSECQCQAGYTGNGFNCQLAAECQSAEHCGENAFCDDGVCRCQADFERDVSDRCVPAGRCGSVFCGSNAICKWDSAEGVQYCDCLDGYQGDALTGCTSKPLSCHVLNNCGIHATCEPTEDPANYECQCIAGFKGDGYVCIEEQNCLNNPTLCDMNAQCRSTNSGLVCVCNQGFFGNGSLCQERQHQDSDFLIVSQGVMIARVPLNGRNVRPISVAQMAIGLDKDCVEGRVYWGDISTKKIVSTKYDGTDLRPFITTDIESPEGIAIDVISRRLYWADSAKDTIEVASLDDPSLRAVIINKQLVNPRGIAVDPYREKLFWSDWDRESPKIEMSNLDGTGRELLLGKDDVTLPNSLVVLENSGEVCYADAGTKKVECIEPQNRQIRTISNELSYPFGITFTHDQFYWTDWTTKKVEIVDSLGARQTPIQPPFFGSHKMYGMTVVEQHCPQYQSPCQISNGGCTDSRLCLVNRQAPSGKSCKCTSASTGCTVLAPGY
With B3, the MAPPIT interaction score in the assay with CG4860 was -0.238 (inactive).

B4: Rtca (protein)
chain: MDAEKMLEIDGSYLEGGGQALRNALSLSCILGKPVRVVKIRASRPSPGLSHQHLHGLNLLRDITNADVVGNYLLSSTVEFTPRTILDNTYRVETHTAASITLIYQMALPVLLFAGRPSRLIVSGGTNVDFAPPVEYMQEVLLPNLKHFGVSFDLKVQRYGFYPRGQGRCQLDVQPVTKLNSGKLVAFGRIKSVSGVAYCAGRLPVNIAIDMQQTAQREIHRLWPSQQCSIEPIKHSRQKAFHNGAGILMTVNTTSDVVLGASALGKKRIDGHVLGSEASCQLGDYMRKQVCVDDYMQDQLIIYMALAVGRSTMRTGKLTNHTRTAINVAEQMTGVKFDVAMEPGGQMLVSCKGLGHVNKLI
With B4, in the assay with CG4853, the MAPPIT interaction score was 1.6 (inactive).

B5: Tm2 (protein)
chain: MDAIKKKMQAMKLEKDNAIDKADTCENQAKDANSRADKLNEEVRDLEKKFVQVEIDLVTAKEQLEKANTELEEKEKLLTATESEVATQNRKVQQIEEDLEKSEERSTTAQQKLLEATQSADENNRMCKVLENRSQQDEERMDQLTNQLKEARMLAEDADTKSDEVSRKLAFVEDELEVAEDRVRSGESKIMELEEELKVVGNSLKSLEVSEEKANQRVEEFKREMKTLSIKLKEAEQRAEHAEKQVKRLQKEVDRLEDRLFNEKEKYKAICDDLDQTFAELTGY
Take B5: the MAPPIT interaction score with CG46280 is 1.5 (inactive).

B6: nudE (protein)
chain: MESPPMFNSVEDECRYWKERSKQYHKEWTDVKQEYDEFVEQSREMEIEMDATLDQKQSIIKDLTAKLTMFERENESLKLKLESHGIDMSNMEKQLETVKKDRDTMKVYLRQLEQKNDDLERAHRILNESIENFEKMLDQAYEKNALLELEVDEKGLLQEKLQRLMDETRDLKQELNVKSRFTPVVNGTSVPTANDTNTVNSSMNSSASLPNGIVANGELVKHDNAVATRATSVSVNALNGSLVNRNEYNQQHSLKSDGDETEDVPREWSANAAATPLLPAIHTSGAGRTALLLAGCRVVWILQFSVIHKPQIRNPIT
As for B6, the MAPPIT interaction score with CG4884 is 0.246 (inactive).
